# hcDAF-12 act: H. contortus DAF-12 nuclear receptor activators, primary screen, cell-based, luminescence, HEK293, lit1-tk-luc reporter. activation, % at 6.8 µM. 1.4% of 370,000 active. HEK293 hcDAF-12 lit1-tk-luc reporter; 0% DMSO, 100% Δ7-dafachronic acid;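 active means activation above the mean of all tested compounds plus 3 SD, cut at about 5.5% in these data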;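 further: 100% = response to 3 µM Δ7-dafachronic acid high control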
# APP 5'UTR act: activators of APP 5'UTR luciferase reporter, primary screen, SH-SY5Y cells; SH-SY5Y APP 5'UTR luciferase reporter, luminescence; zero percent = DMSO vehicle wells; activation, % at 2 µM; 1% of 190,000 active; AID 1276, 2008;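 active means activation above a set limit, based on mean plus 3 SD of controls, cut at about 140% in these data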
# ssDAF-12 act: S. stercoralis DAF-12 nuclear receptor activators, primary screen, cell-based, luminescence, HEK293, GRIP1 co-expression, lit1-tk-luc | HEK293 ssDAF-12/GRIP1 lit1-tk-luc reporter; % of 3 µM dafachronic acid response | AID 652126, 2013 | activation, % at 6.8 µM | Nuclear hormone receptor DAF-12 (Strongyloides stercoralis) | 1% of 370,000 active;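 active means activation above the mean over all tested compounds plus 3 SD, cut at about 0.9% in these data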;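 further: 0% = DMSO-only wells and 100% = 3 µM delta7-dafachronic acid wells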
# NF-kB expr up: activators of NF-kB expression in neurons, primary screen, cell-based, HTS. fold change at 12.5 µM. human neuronal cells, NF-kB reporter expression; stronger effect = higher value. AID 1239, 2008. 1.6% of 190,000 active; in the data active means fold change above about 3.3
# hgDAF-12 ag: H. glycines DAF-12 receptor agonists, primary screen, cell-based, luminescence, HEK293, GAL4 fusion, UAS-luciferase; 1.8% of 370,000 active; HEK293 GAL4-hgDAF12 UAS-luciferase reporter, agonist luminescence; normalized to butyrate control; activation, % at 6.8 µM; AID 687014, 2013;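 active means activation above a cutoff set at the mean of all screened compounds plus 3 SD, cut at about 10% in these data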;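 further: 0% = DMSO wells and 100% = sodium butyrate wells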
# * marks the source's active call; other numbers are inactive results; . = not tested or not shown. Shown are actives, neighbours in structure and some others; about 3.4% of the full set was active somewhere.
SMILES,hcDAF-12 act,APP 5'UTR act,ssDAF-12 act,NF-kB expr up,hgDAF-12 ag
O=C(OCC#CCSc1nnc(-c2cccc3ccccc23)o1)C1CC1,-1,.,-1,.,-3
CC(C)CC(=O)N1CCN(C(=O)c2ccco2)CC1,5.7*,8,-1,1.1,2
O=C(CNC(=O)c1ccco1)Nc1ccc(F)c(Cl)c1,-2,.,-1,.,-2
COC(=O)C1CN(Cc2ccc(OC)cc2)CCS(=O)(=O)N1Cc1ccccc1 (centres undefined),0,.,-1,.,-1
CC(=O)c1cccc(Nc2nc(=O)c3cccnc3s2)c1,-1,-13,-2,3.4*,5
COc1ccccc1C(=O)Nc1nc2cc3c(cc2s1)OCO3,4,.,0,.,12*
Cc1occc1-c1nnc(SCC(=O)Nc2ccc3ncccc3c2)n1-c1ccccc1,-1,.,0,.,3
O=C(Nc1ccc2c(c1)OCO2)c1ccc(Cl)nc1,4,18,0,1.8,5
COc1ccc(C(CCOC(=O)Oc2ccccc2)c2cc(OC)cc(OC)c2)cc1 (centres undefined),-3,.,-2,.,0
O=C(Cc1ccccc1)c1ccc(N2CCOCC2)cc1,1,.,-1,.,11*
Cc1nn(-c2ccccc2)c(Cl)c1/C=N/NC(=O)c1ccc(CNc2ccccc2)o1,1,4,-2,0.95,2
C/C(=N\NS(=O)(=O)c1ccc([N+](=O)[O-])cc1)c1ccc(NC(=O)c2ccco2)cc1,0,63,-1,1.5,12*
Cc1ccc2nc(=O)c(NNc3ccccc3)cnc2c1,0,18,1.0*,1.7,6
Cc1cccc(NC(=O)NCCN2C(=O)C3C4C=CC(C4)C3C2=O)c1 (centres undefined),0,.,-1,1.5,11*
CSCCCNC(=O)c1cn(C(C)c2ccccc2)nn1 (centres undefined),-3,.,-1,.,-3
CCC(NC(=O)c1ccc2c(ccn2Cc2cccc(-c3ccccc3C(=O)O)c2)c1)c1ccccc1 (centres undefined),-1,.,-1,.,-2
C=CCN1C(=O)[C@@H](CC(=O)N2CCN(C(=O)c3ccco3)CC2)[C@]2(C(=O)OCC)CCCCC/C=C/12,-3,.,-1,.,-4
COC(=O)[C@H]1C[C@]2(C/C=C(\C)CCC=C(C)C)c3ccccc3N[C@H]2N1,2,.,0,.,2
CCCCCCS(=O)[C@H]1CS(=O)(=O)C[C@@H]1S(=O)CCCCCC (some centres undefined),-1,.,-2,1.1,17*
Cc1cccnc1Nc1nc(-c2ccc(O)cc2)cs1,0,84,-1,7.4*,9
O=C(NC1CCCCN(Cc2cccc(Cl)c2)C1=O)C1CCCCC1 (centres undefined),-2,.,-1,.,-1
Cc1nc2ccc(N=NC3=C(O)CCCC3=O)cc2s1,2,1,-1,2,9
Cc1nn(Cc2ccccc2)c(Cl)c1/C=N/NC(=O)c1cccnc1,0,-6,15*,0.8,0
COC(=O)[C@H](C(C)C)N1Cc2nnn(CC3CCCCC3)c2-c2ccccc2S1(=O)=O,-3,.,-2,.,-2
Cc1ccc(C(=O)N/N=C\c2sccc2C)cn1,0,35,-1,1.7,1
SMILES,hcDAF-12 act,APP 5'UTR act,ssDAF-12 act,NF-kB expr up,hgDAF-12 ag
CC(C)(C)[C@@H]1/C(=C/C2CC2)N2C(=O)C[C@@H](c3ccccc3)N=C2N1Cc1ccc2c(c1)OCO2,-2,.,-2,.,-1
COC(=O)[C@H](CC(C)C)N(CCCc1cn(Cc2ccccc2)nn1)S(=O)(=O)c1ccc(F)cc1Br,-4,.,-1,.,-2
c1csc(-c2nnsc2-c2nc3ccccc3[nH]2)c1,3,-6,1.4*,1.2,4
Oc1c(C(Nc2ccccn2)c2ccccn2)ccc2cccnc12 (centres undefined),-3,-26,-2,7*,-7
CC(C)(C)c1cc[n+](-c2[nH]c(=O)sc2/C=N/N=C(\[O-])c2cccnc2)cc1,3,.,-1,.,0
Cc1ccc2cc(C#N)c(N3CCN(C(=O)c4cccs4)CC3)nc2c1,6.5*,.,-1,.,0
N#CCn1c(CCl)nc2ccccc2c1=O,0,-7,-1,1.6,-3
Cc1ccc(C(=O)N2c3ccccc3CC2C)o1 (centres undefined),3,134,0,1.1,13*

# Screening data as filed in PubChem BioAssay.
